Our source for the growth values is PubChem BioAssay (NCI).

Common to all, as to assay: NCI-60 one-dose screen, 48 h (100 = growth as untreated, 0 = no growth, -100 = all killed)
Conditions in all cases: 10 µM unless noted

Assay [1] deals with DU-145 prostate.
Assay [2] concerns K-562 leukemia.
Assay [3] has as its system MALME-3M melanoma.
Assay [4] deals with MDA-MB-231 breast.
For assay [5], the system named is RXF 393 renal.
Assay [6] deals with SF-268 CNS.
Assay [7] concerns SF-295 CNS.
The test system of assay [8] is SF-539 CNS.
The test system of assay [9] is UACC-257 melanoma.
Assay [10] relates to M14 melanoma.

This is part of a sample that, as a whole, favours compounds with a hit. Of some 83,000 tested, about 20% had one in any assay.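 Growth was measured after 48 h exposure to one concentration of compound in 96-well plates. Values under 10 count as active.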 A number with no mark means an inactive call. Activity calls are given as the source filed them.

Turning to `O=S(=O)(O)c1ccc(N/N=C/c2ccccc2Cl)cc1`, the growth in assay [1] was 116%; in assay [2], 95.6%; in assay [3], 109%; in [4], 118%; in [5], 125%; in assay [6], 103%. Also, the growth is 108% in [7], 101% in assay [8], 116% in assay [9] and 99.9% in assay [10].

Turning to `COC(=O)c1c2c(c(C)[n+]([O-])c1C)C(=O)C(NCc1ccc(F)c(Cl)c1)=CC2=O`, the growth in assay [1] was 36.2%; in assay [2], 5.87% (active); in assay [3], -93.5% (active); in assay [4], 2.68% (active); in assay [5], 36.2%; in assay [6], 9.33% (active). Moreover, the growth in assay [7] is 39%; in assay [8], 3.31% (active); in [9], -69.3% (active); in assay [10], -19.6% (active).

Turning to `CC1(C)CC[C@]2(C(=O)N3CCOCC3)CC[C@]3(C)C(=CC[C@@H]4[C@@]5(C)CC[C@H](OC(=O)c6cccnc6)C(C)(C)[C@@H]5CC[C@]43C)[C@@H]2C1`, the growth is 60.9% in [1]; 36% in assay [2]; 88.6% in assay [3]; 70.4% in assay [4]; 84.3% in [5]; 71.1% in assay [6]. The growth in assay [7] was 51.2%; in assay [8], 71.5%; in [9], 65.5%; in assay [10], 72.8%.

With `COc1ccc(-c2nc(SCC(=O)Nc3nc(-c4ccccc4)cs3)[nH]c(=O)c2C#N)cc1`, the growth in assay [1] was 118%; in assay [2], 93.5%; in [3], 90.1%; in assay [4] it was 95.1%; in assay [5], 96.6%; in assay [6] it was 95.9%. Moreover, the growth in assay [7] is 96.3%; in assay [8] it was 103%; in [9], 109%; in [10] it was 89.6%.

For `Cc1c(C)c2c(c(C)c1OCC(=O)O)CC[C@@](C)(CCC[C@@H](C)CCC[C@@H](C)CCCC(C)C)O2`, the growth in assay [1] was 6.97% [50 µM] (active); in assay [2], 6.54% [50 µM] (active); in assay [3], -35.8% [50 µM] (active); in assay [4], -2.79% [50 µM] (active); in [5], -34.5% [50 µM] (active); in assay [6], -5.58% [50 µM] (active). Moreover, the growth in assay [7] is 35.8% [50 µM]; in assay [8], -7.25% [50 µM] (active); in assay [9], 38.7% [50 µM]; in assay [10], -19.2% [50 µM] (active).

For `O=C(c1ccccc1)c1c(/C=C/c2ccccc2)nc2ccccc2c1/C=C/c1ccc(Br)cc1`, the growth in [1] is 105%; in assay [2] it was 97.3%; in assay [3] it was 106%; in assay [4] it was 100%; in assay [5], 104%; in [6] it was 91.6%. The growth was 101% in assay [7], 106% in assay [8], 99.8% in assay [9] and 96.8% in [10].

`NS(=O)(=O)c1ccc(-n2nc(C(=O)N/N=C\c3ccc(F)cc3)cc2-c2ccc(Cl)cc2)cc1`: the growth is 104% in [1]; 87.9% in assay [2]; 89.9% in [3]; 74% in assay [4]; 89.5% in assay [5]; 88.3% in assay [6]. In addition, the growth in assay [7] was 97%; in assay [8], 88.1%; in [9], 101%; in assay [10] it was -85.9% (active).

For the molecule `C=C(C)[C@@H]1CC[C@]2(C(=O)NC3CCCCC3)CC[C@]3(C)[C@H](CC[C@@H]4[C@@]5(C)CCC(=O)C(C)(C)[C@@H]5CC[C@]43C)[C@@H]12`, the growth in assay [1] was 104%; in assay [2] it was 84.2%; in assay [3], 84.2%; in [4] it was 87.4%; in assay [5] it was 98.3%; in [6], 94.3%. For the same molecule, the growth in assay [7] is 97.8%; in assay [8], 96.1%; in [9] it was 94.2%; in assay [10], 97.7%.

Regarding `Fc1c[c-]c(-c2ccccn2)c(F)c1.[CH3-].[Pt+2].c1ccc(P(C[PH+](c2ccccc2)c2ccccc2)c2ccccc2)cc1`, the growth in [1] was 5.54% (active); in [2], 4.93% (active); in [3] it was -83.2% (active); in assay [4], -59% (active); in [5], -82.3% (active); in assay [6], 16.9%. For the same molecule, the growth is 6.1% (active) in assay [7], -86.3% (active) in assay [8], -4.95% (active) in assay [9] and -20% (active) in assay [10].

Consider `COc1cc(C(=O)/C=C/c2c(C(F)(F)F)nc3sccn23)cc(OC)c1OC`, for which the growth in assay [1] is 10.7%; in assay [2] it was -16.1% (active); in [3] it was 78.6%; in assay [4] it was 29.1%; in assay [5], -55.7% (active); in assay [6], 16.1%. Moreover, the growth in [7] is -2.07% (active); in assay [8] it was -59.1% (active); in [9] it was 13.4%; in assay [10] it was -39.2% (active).

On to `Cc1nc2ccccc2c(/C=C/c2ccc(Cl)cc2)c1C(=O)/C=C/c1ccc(F)cc1`, for which the growth in [1] is -8.13% (active); in assay [2], 5.45% (active); in [3] it was -6.33% (active); in assay [4] it was 1.67% (active); in assay [5], -48.9% (active); in assay [6], 48.6%. The growth was 12.3% in [7], -61.2% (active) in assay [8], 15% in [9] and 5.81% (active) in assay [10].

For `O=[N+]([O-])c1ccc(OCCO)cc1`, the growth in [1] is 107%; in [2] it was 78.8%; in [3], 107%; in assay [4], 114%; in assay [5], 105%; in assay [6], 100%. Also, the growth in assay [7] was 105%; in [8], 108%; in assay [9], 104%; in assay [10], 109%.

With `CCCCCCCCn1ccc2cc(NC(=O)Cn3cc(CN4CCCC4)nn3)ccc21`, the growth in [1] is 66.9%; in [2] it was 2.29% (active); in assay [3], -63.3% (active); in assay [4], 11.6%; in [5] it was 44.6%; in assay [6], 46.2%. The growth in assay [7] was -68.3% (active); in [8], 78.9%; in assay [9], 51.6%; in assay [10] it was -66.5% (active).
